In PubChem BioAssay (Tox21):
Records with an inconclusive call do not appear. Calls of active or inactive are those of the source. The call rests on the fitted dose curve; in most records, active means well fitted curve in the direction sought with a large enough effect in the repeat runs; inconclusive means weak or mixed curves; inactive means no such curve, though single readings can be large; an effect the other way counts as inactive or inconclusive.

Columns and labels:
[1] = qHTS RealTime-Glo MT Cell Viability Assay in HEK293 cells - 16 hour (AID 1224872); further: top concentration of the series differs between compounds; nearly all actives have a fitted effect of over 50% in size
Method in brief: (§1)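 HEK293 cells seeded with NanoLuc/prosubstrate reagent, rested 5 h at 37 C, then dosed and kept at 37 C up to 40 h. Nonlytic real-time luminescence from viable cells read at 0, 8, 16, 24, 32 and 40 h.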

[2] = qHTS RealTime-Glo MT Cell Viability Assay in HepG2 cells - 8 hour (AID 1224873); further: nearly all actives have a fitted effect of over 55% in size
Method in brief: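 HepG2 cells mixed with RealTime-Glo MT reagents (NanoLuc plus cell-permeant prosubstrate) were seeded at 600 cells/well, incubated 5 h at 37 C/5% CO2, then pinned with compounds in DMSO; nonlytic luminescence tracked viability during 40 h treatment.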

[3] = qHTS RealTime-Glo MT Cell Viability Assay in HEK293 cells - 40 hour (AID 1224874); conditions: RealTime-Glo luminescence; max response: active compounds read low; further: nearly all actives have a fitted effect of over 50% in size
Method in brief: (§2)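 Measured as luminescence from the same continuously cultured HEK293 wells at successive time points (0, 8, 16, 24, 32, 40 h) after compound addition. Reagent present from seeding; dosing at 5 h; incubation 37 C.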

[4] = A CellTox Green Cytotoxicity Assay to monitor cytotoxicity in HEK293 cells - 24 hour (AID 1224875); further: series mostly up to about 77 µM; nearly all actives have a fitted effect of over 45% in size
Method in brief: (§3)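 Homogeneous no-lysis format: HEK293 cell suspension mixed with CellTox Green reagent, seeded, incubated 5 h at 37 C/5% CO2, then dosed by pintool with compound in DMSO.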

[5] = A CellTox Green Cytotoxicity Assay to monitor cytotoxicity in HepG2 cells - 16 hour (AID 1224876); further: nearly all actives have a fitted effect of over 45% in size
Method in brief: (§4)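 Fluorescent DNA-binding dye, 600 HepG2 cells/well, 5 h preincubation then compound in DMSO; same plates read at 0–40 h, 37 C.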

[6] = qHTS RealTime-Glo MT Cell Viability Assay in HepG2 cells - 32 hour (AID 1224877); further: nearly all actives have a fitted effect of over 55% in size
Method in brief: (§5)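 HepG2 cells (600/well) were dispensed with RealTime-Glo reagents, incubated 5 h at 37 °C, then treated with compounds in DMSO for up to 40 h. Nonlytic NanoLuc luminescence reflecting viable cells was read at each stated time point.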

[7] = A CellTox Green Cytotoxicity Assay to monitor cytotoxicity in HepG2 cells - 24 hour (AID 1224878); further: nearly all actives have a fitted effect of over 45% in size
Method in brief: as §4

[8] = A CellTox Green Cytotoxicity Assay to monitor cytotoxicity in HepG2 cells - 40 hour (AID 1224879); further: nearly all actives have a fitted effect of over 40% in size
Method in brief: as §4

[9] = A CellTox Green Cytotoxicity Assay to monitor cytotoxicity in HEK293 cells - 32 hour (AID 1224881); further: nearly all actives have a fitted effect of over 40% in size
Method in brief: as §3

[10] = A CellTox Green Cytotoxicity Assay to monitor cytotoxicity in HepG2 cells - 0 hour (AID 1224882); further: nearly all actives have a fitted effect of over 35% in size
Method in brief: as §4

[11] = A CellTox Green Cytotoxicity Assay to monitor cytotoxicity in HepG2 cells - 32 hour (AID 1224883); further: nearly all actives have a fitted effect of over 50% in size
Method in brief: as §4

[12] = A CellTox Green Cytotoxicity Assay to monitor cytotoxicity in HEK293 cells - 8 hour (AID 1224884); further: nearly all actives have a fitted effect of over 35% in size
Method in brief: as §3

[13] = qHTS RealTime-Glo MT Cell Viability Assay in HepG2 cells - 16 hour (AID 1224885); further: nearly all actives have a fitted effect of over 50% in size
Method in brief: as §5

[14] = qHTS RealTime-Glo MT Cell Viability Assay in HEK293 cells - 24 hour (AID 1224886)
Method in brief: as §1

[15] = qHTS RealTime-Glo MT Cell Viability Assay in HEK293 cells - 8 hour (AID 1224887)
Method in brief: as §2

[16] = A CellTox Green Cytotoxicity Assay to monitor cytotoxicity in HEK293 cells - 16 hour (AID 1224888); further: nearly all actives have a fitted effect of over 35% in size
Method in brief: as §3

[17] = qHTS RealTime-Glo MT Cell Viability Assay in HepG2 cells - 0 hour (AID 1224889); further: nearly all actives have a fitted effect of over 50% in size
Method in brief: as §5

[18] = A CellTox Green Cytotoxicity Assay to monitor cytotoxicity in HepG2 cells - 8 hour (AID 1224890); further: nearly all actives have a fitted effect of over 45% in size
Method in brief: as §4

[19] = qHTS assay to identify small molecule antagonists of the estrogen receptor alpha (ER-alpha) signaling pathway using the BG1 cell line in the presence of 0.1 nM 17-beta-estradiol - cell viability counter screen (AID 1259241); further: nearly all actives have a fitted effect of over 40% in size
Method in brief: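 In this screen, hormone-deprived VM7Luc4E2 cells were seeded at 4,000 per well, dosed with compound and 0.1 nM estradiol final, and incubated 22 hr at 37C and 5% CO2; fluorogenic live-cell protease signal reported viability.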

[20] = qHTS RealTime-Glo MT Cell Viability Assay in HEK293 cells - 0 hour (AID 1224880)
Method in brief: as §2
On the % scale 0 is the no-effect control and ±100 the full control effect.

CCCCc1nc(Cl)c(CO)n1Cc1ccc(-c2ccccc2-c2nn[nH]n2)cc1
inactive: Potency [1] | outcome [2] | max response [3] -16.9% | outcome [4] | outcome [5] | Potency [6] | outcome [7] | Potency [8] | outcome [9] | Potency [10] | Potency [11] | outcome [12] | outcome [13] | Potency [14] | Potency [15] | outcome [16] | Potency [17] | outcome [18] | outcome [19]

CCCCCCC1CCC(=O)O1 (stereo unspecified)
inactive: Potency [1] | outcome [2] | max response [3] 4.76% | outcome [4] | outcome [5] | Potency [6] | outcome [7] | Potency [8] | Potency [20] | Potency [10] | outcome [12] | outcome [13] | Potency [15] | outcome [16] | Potency [17] | outcome [18] | outcome [19]

C1CCC2=NCCCN2CC1
inactive: Potency [1] | outcome [2] | max response [3] 20.2% | outcome [4] | outcome [5] | Potency [6] | outcome [7] | Potency [8] | Potency [20] | Potency [10] | outcome [12] | outcome [13] | Potency [14] | Potency [15] | outcome [16] | Potency [17] | outcome [18] | outcome [19]

C[N+](C)(C)CCCCCCCCCC[N+](C)(C)C
inactive: Potency [1] | outcome [2] | max response [3] 9.07% | outcome [4] | outcome [5] | Potency [6] | outcome [7] | Potency [8] | outcome [9] | Potency [10] | Potency [11] | outcome [12] | outcome [13] | Potency [15] | outcome [16] | Potency [17] | outcome [18] | outcome [19]

O=S(=O)(O)c1cccc(S(=O)(=O)O)c1
inactive: Potency [1] | outcome [2] | max response [3] 15.6% | outcome [4] | outcome [5] | Potency [6] | outcome [7] | Potency [8] | outcome [9] | Potency [10] | Potency [11] | outcome [13] | Potency [14] | Potency [15] | outcome [16] | Potency [17] | outcome [18] | outcome [19]

O=C(CO)[C@@H](O)[C@H](O)[C@H](O)CO
inactive: Potency [1] | outcome [2] | max response [3] 1.94% | outcome [4] | outcome [5] | Potency [6] | outcome [7] | Potency [8] | outcome [9] | Potency [10] | Potency [11] | outcome [12] | outcome [13] | Potency [14] | Potency [15] | outcome [16] | Potency [17] | outcome [18] | outcome [19]

Nc1ccncc1N
inactive: Potency [1] | outcome [2] | max response [3] 13% | outcome [4] | outcome [5] | Potency [6] | outcome [7] | Potency [8] | outcome [9] | Potency [10] | outcome [12] | outcome [13] | Potency [14] | Potency [15] | outcome [16] | Potency [17] | outcome [18] | outcome [19]

CC(=O)Nc1ccc(OCC(O)CNC(C)C)cc1 (stereo unspecified)
inactive: Potency [1] | outcome [2] | max response [3] -1.7% | outcome [4] | outcome [5] | Potency [6] | outcome [7] | Potency [8] | outcome [9] | Potency [10] | Potency [11] | outcome [12] | outcome [13] | outcome [16] | Potency [17] | outcome [18] | outcome [19]

O=C(O)CC(C(=O)O)S(=O)(=O)O (stereo unspecified)
inactive: Potency [1] | outcome [2] | max response [3] 5.69% | outcome [4] | outcome [5] | Potency [6] | outcome [7] | Potency [8] | outcome [9] | Potency [10] | Potency [11] | outcome [12] | outcome [13] | Potency [14] | Potency [15] | outcome [16] | Potency [17] | outcome [18]

CCN(CC#N)c1cccc(C)c1
inactive: Potency [1] | outcome [2] | max response [3] 13% | outcome [4] | outcome [5] | Potency [6] | outcome [7] | Potency [8] | outcome [9] | Potency [10] | Potency [11] | outcome [12] | outcome [13] | Potency [14] | Potency [15] | outcome [16] | Potency [17] | outcome [18] | outcome [19]

CC(C)c1ccc2ncccc2c1
inactive: Potency [1] | outcome [2] | max response [3] -0.522% | outcome [4] | outcome [5] | Potency [6] | outcome [7] | Potency [8] | outcome [9] | Potency [10] | Potency [11] | outcome [12] | outcome [13] | Potency [14] | Potency [15] | outcome [16] | Potency [17] | outcome [18] | outcome [19]

NC(=O)N1c2ccccc2CC(=O)c2ccccc21
inactive: Potency [1] | outcome [2] | max response [3] 2.12% | outcome [4] | outcome [5] | Potency [6] | outcome [7] | Potency [8] | outcome [9] | Potency [10] | Potency [11] | outcome [12] | outcome [13] | Potency [15] | outcome [16] | Potency [17] | outcome [18] | outcome [19]

NC(N)=NCCN1CCCCCCC1
inactive: activity change, negative = cytotoxicity [1] -1.96% [at 0.29 µM] | viability change, negative = cytotoxic [2] 0.369% [at 0.29 µM] | max response [3] -2.62% | activity change [4] 3.96% [at 0.29 µM] | cytotoxicity increase [5] -11.2% [at 0.29 µM] | activity change, negative = cytotoxic [6] 0.55% [at 0.29 µM] | cytotoxicity [7] -13.4% [at 0.29 µM] | cytotoxicity increase [8] -13% [at 0.29 µM] | activity change, negative = cytotoxicity [20] -7.81% [at 0.29 µM] | cytotoxicity [10] -10% [at 0.29 µM] | cytotoxicity increase [12] 0.959% [at 0.29 µM] | activity change, negative = cytotoxic [13] 1.58% [at 0.29 µM] | activity change, negative = cytotoxicity [14] -3.39% [at 0.29 µM] | activity change, negative = cytotoxicity [15] -0.479% [at 0.29 µM] | activity change [16] 1.24% [at 0.29 µM] | activity change, negative = cytotoxicity [17] 0.442% [at 0.29 µM] | cytotoxicity increase [18] -11.3% [at 0.29 µM] | activity change, negative = cytotoxicity [19] -0.721% [at 0.349 µM]
